Screens as filed in PubChem.
This is a sample that favours compounds with a hit; in the whole collection about 0.69% have one here.
phage Ecoli inh – E. coli growth loss with phage present; growth absorbance; inhibition, % at 11.9 µM; 360,000 tested, 0.26% active; in the data active = inhibition above about 11%
PfHsp90 set2 – inhibits growth of yeast expressing Plasmodium falciparum Hsp90 | S. cerevisiae expressing PfHsp90, BacTiter-Glo ATP, 48 h; yeast lacking PDR1 and PDR3 efflux regulators | inhibition, % at 9.4 µM | 310,000 tested, 0.32% active | AID 504621;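 active = every replicate shows inhibition above about 80%, whatever the replicate mean, limit read from the data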;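 note: 0% = DMSO neutral controls and 100% = 20 µM radicicol positive controls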
AddAB inh – less growth of phage-infected E. coli with AddAB. 330,000 tested, 0.29% active. E. coli expressing H. pylori AddAB, absorbance growth. inhibition, % at 11.9 µM; in the data active = inhibition above about 12%;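 note: 0% = vehicle wells of infected cells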
Tat export inh – E. coli Tat transport inhibition; E. coli MC4100 TorA-mCherry Tat export, fluorescence; inhibition, % at 10 µM; 340,000 tested, 0.036% active; AID 488895;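 active = mean replicate inhibition at least 50% and at least half of replicates individually reaching 50%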;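 note: exported cargo escapes ClpAP degradation while cytoplasmic cargo is degraded and loses fluorescence; 0% = median of neutral control wells and 100% = median of NaSCN control wells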
E coli growth-1 – E. coli growth inhibition | Escherichia coli growth, OD600, 23 h; active compounds read low | OD600 absorbance (concentration not given with the values) | 330,000 tested, 0.21% active | AID 1053175;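 active = OD600 absorbance below the run mean of sample wells minus 3.6 SD, in any replicate, cut at about 0.56 in these data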
E coli growth-2 – counter-screen for AddAB inhibitors: E. coli growth inhibition; 330,000 tested, 0.27% active; inhibition, % at 11.9 µM; E. coli V3065 growth, OD600 absorbance, 18 h;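 active = inhibition above the campaign's mean inhibition across all tested compounds plus 3 SD, cut at about 9.9% in these data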;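 note: uninfected addAB+ strain grown without phage in ampicillin broth; 0% = DMSO wells and 100% = ciprofloxacin 0.95 µg/ml wells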
AddAB conf – growth loss of T4-infected E. coli expressing H. pylori AddAB, confirmed; E. coli V3065 expressing H. pylori AddAB, T4 phage, OD; T4 phage with gene 2 nonsense mutations; inhibition, % at 11.9 µM; shares compounds with AddAB inh; 880 tested, 64% active;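 active = mean inhibition above a set limit taken from the earlier primary screen, cut at about 13% in these data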;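 note: higher means less bacterial growth since AddAB block lets phage replicate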
RecBCD counter – counter-screen: growth loss of RecBCD+ E. coli with mutant T4 phage; shares compounds with AddAB inh; E. coli V66 + mutant T4 phage, OD growth; inhibition, % at 11.9 µM; 880 tested, 73% active; AID 488955;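 active = mean inhibition above the mean of solvent-only control wells plus 3 SD, cut at about 4% in these data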;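 note: optical density read after an 18 h incubation at 37 °C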
Bact viability – reduces bacterial viability, AddAB inhibitor counter-screen; shares compounds with AddAB inh; absorbance (AddAB counterscreen); inhibition, % at 11.9 µM; 880 tested, 35% active; AID 488956; in the data active = inhibition above about 25%
RecBCD conf – confirmation: growth loss of phage-infected RecBCD+ E. coli (RecBCD inhibitor screen) | shares compounds with phage Ecoli inh | inhibition, % at 11.9 µM | E. coli V66 + T4 2- phage, growth OD | AID 651982 | 890 tested, 45% active;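 active = mean inhibition over triplicates exceeding the hit threshold derived in the original primary screen, cut at about 11% in these data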
Ecoli viability – counter-screen for RecBCD inhibitors: inhibitors of bacterial viability. shares compounds with phage Ecoli inh. E. coli viability, absorbance (OD) growth. inhibition, % at 11.9 µM. 890 tested, 29% active; in the data active = inhibition above about 20%;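 note: E. coli strain V66 grown with compound alone and no phage infection; 0% = bacteria with DMSO vehicle only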
AddAB counter – growth loss of phage-infected AddAB E. coli, RecBCD counter-screen | E. coli expressing H. pylori AddAB + T4 phage, OD growth; gene 2 mutant T4, recBCD-deleted host | 890 tested, 45% active | shares compounds with phage Ecoli inh | inhibition, % at 11.9 µM;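 active = mean inhibition above the solvent-only control wells' mean plus 3 SD, cut at about 22% in these data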;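 note: higher means less bacterial growth from phage killing when AddAB is blocked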
* marks the source's active call; other numbers are inactive results.

For CC(=NOC(=O)c1ccc(Cl)cc1Cl)c1oc(C)nc1C the results were E coli growth-1 0.679.
Cc1ccc(CC(=O)Nc2ncc([N+](=O)[O-])s2)cc1 was read as phage Ecoli inh 12.8*, PfHsp90 set2 -0.7, AddAB inh 6.3, Tat export inh -15.1, E coli growth-1 0.557, E coli growth-2 8.8, RecBCD conf 8.8, Ecoli viability 9.2 and AddAB counter -2.5.
CC[C@H]1OC(=O)[C@H](C)[C@@H](O[C@H]2C[C@@](C)(OC)[C@@H](O)[C@H](C)O2)[C@H](C)[C@@H](O[C@@H]2O[C@H](C)C[C@H](N(C)C)[C@H]2O)[C@](C)(O)C[C@@H](C)C(=O)[C@H](C)[C@@H](O)[C@]1(C)O was read as phage Ecoli inh 26.9*, PfHsp90 set2 0.3, AddAB inh 22.4*, Tat export inh 38.5, E coli growth-2 20.2*, AddAB conf 44.6*, RecBCD counter 16.7*, Bact viability 17.6, RecBCD conf 18.9*, Ecoli viability 19.7* and AddAB counter 32.1*.
Screening CC(=NNC(=O)CN(c1ccc(Oc2ccccc2)cc1)S(C)(=O)=O)C(C)(C)C returned E coli growth-1 0.719.
CC(C)CNC(=O)CC(=O)NN=Cc1cccs1 was read as E coli growth-1 0.711.
For C[C@@H]1CN(c2c(F)c(F)c3c(=O)c(C(=O)O)cn(C4CC4)c3c2F)C[C@H](C)N1 the results were phage Ecoli inh 97.6*, PfHsp90 set2 -2.0, Tat export inh 68.0*, E coli growth-1 0.0665*, RecBCD conf 103.0*, Ecoli viability 104.9* and AddAB counter 104.2*.
For CC(C)(C)c1nnc(NN=Cc2ccccc2O)n(N)c1=O the results were E coli growth-1 0.624.
COc1ccc(C(=O)Nc2ccc(S(=O)(=O)N3CCOCC3)cc2)cc1 was read as phage Ecoli inh 12.4*, AddAB inh 3.0, E coli growth-1 0.647, E coli growth-2 1.4, RecBCD conf -0.2, Ecoli viability -0.4 and AddAB counter -1.6.
`CCCCCCSc1ccc(C2C3C(=O)N(C)C(=O)C3[C@]3(C(=O)OC)CCCCN23)cc1OC` (some centres not stated) gave E coli growth-1 0.68.
`CC(C)NC(=O)COc1ccc(C=NNS(=O)(=O)c2ccccc2)cc1` gave E coli growth-1 0.712.
Screening O=C1c2cccnc2C(=O)N1CO returned phage Ecoli inh 1.4, PfHsp90 set2 0.0, AddAB inh 0.9, Tat export inh 1.8, E coli growth-1 0.742 and E coli growth-2 -2.5.
CC(=O)OCC(=O)[C@@]12OC3(CCCC3)OC1CC1C3CCC4=CC(=O)C=C[C@]4(C)[C@@]3(F)C(O)C[C@@]12C (some centres not stated) was read as E coli growth-1 0.651.
Screening CCNC(=S)NNC(=S)NCc1ccccc1 returned phage Ecoli inh 11.1*, PfHsp90 set2 5.7, AddAB inh 10.5, Tat export inh -5.0, E coli growth-1 0.716, E coli growth-2 1.8, RecBCD conf 4.0, Ecoli viability 3.1 and AddAB counter 8.6.
Screening CC(C)C[C@H](NC(=O)N1CCCCCC1)C(=O)O returned phage Ecoli inh 55.5*, PfHsp90 set2 9.0, AddAB inh 1.2, Tat export inh -6.1, E coli growth-1 0.667, E coli growth-2 -1.0, RecBCD conf 1.3, Ecoli viability 0.5 and AddAB counter -1.7.
Screening COc1ccc(-c2nn(-c3ccccc3)cc2C(=O)N2CCN(C(=O)c3ccco3)CC2)cc1 returned phage Ecoli inh 1.6, PfHsp90 set2 18.3, AddAB inh -0.5, Tat export inh 2.4, E coli growth-1 0.697 and E coli growth-2 -1.6.
`CSC1SCC2C(=O)N(C)C(C(C)C)C(=O)OCC(NC(=O)c3cnc4ccccc4n3)C(=O)NC(C)C(=O)N(C)C1C(=O)N(C)C(C(C)C)C(=O)OCC(NC(=O)c1cnc3ccccc3n1)C(=O)NC(C)C(=O)N2C` (configuration not stated) gave phage Ecoli inh 99.1*, PfHsp90 set2 -86.3, Tat export inh 37.4, RecBCD conf 88.8*, Ecoli viability 91.8* and AddAB counter 80.8*.
For COc1ccc(-c2cnnc(NN=Cc3ccc(C)o3)n2)cc1 the results were E coli growth-1 0.652.
For COC(=O)C1=C(C)NC(C)=C(C(=O)OC2CCCN(Cc3ccccc3)C2)C1c1cccc([N+](=O)[O-])c1 (configuration not stated) the results were E coli growth-1 0.718.
Screening C=CCSc1nsc(NC(=O)Nc2ccc(F)cc2)n1 returned phage Ecoli inh 15.4*, PfHsp90 set2 -0.7, AddAB inh 19.6*, Tat export inh -12.9, E coli growth-2 15.9*, AddAB conf 18.5*, RecBCD counter 21.8*, Bact viability 21.4, RecBCD conf 7.8, Ecoli viability 9.6 and AddAB counter 22.4*.
Screening C/C(=N\Nc1ccc2nncn2n1)c1ccccn1 returned phage Ecoli inh 31.9*, AddAB inh 31.0*, E coli growth-2 26.6*, AddAB conf 22.1*, RecBCD counter 29.3*, Bact viability 19.2, RecBCD conf 17.7*, Ecoli viability 27.4* and AddAB counter 21.0.
Screening Cc1ccc(NC(=O)NCC2CC2(Cl)Cl)cc1 (configuration not stated) returned phage Ecoli inh 2.7, PfHsp90 set2 43.3, AddAB inh 1.0, Tat export inh -11.4 and E coli growth-2 1.9.
c1cc(-c2cn(CC3CCC(C4CCC(Cn5cc(-c6ccsc6)nn5)O4)O3)nn2)cs1 (configuration not stated) was read as E coli growth-1 0.714.
`O=C(NN=Cc1c[nH]c2ccc(Br)cc12)c1ccn(Cc2ccc(Cl)cc2Cl)n1` gave E coli growth-1 0.769.
